High-throughput results: PubChem, several laboratories
Only some compounds are listed: those with a hit (about 3.5% of all), similar ones and a draw of the others.
UGM FP inh: M. tuberculosis UGM enzyme inhibitors, primary screen, biochemical, fluorescence polarization, single point. AID 504406, 2011. inhibition, % at 10 µM. actives 0.06% (n = 320,000). UDP-galactopyranose mutase (Mycobacterium tuberculosis (strain ATCC 25618 / H37Rv)), …. purified UGM, fluorescence polarization probe displacement; in the data active = inhibition above about 10%, passing the limit was not always enough; inconclusive = no clear call, values can overlap the other calls
Rv3671c inh: Rv3671c serine protease inhibitors, primary screen, biochemical, fluorescence polarization, M. tuberculosis H37Rv | actives 0.048% (n = 320,000) | P9WHR9 | inhibition, % at 5.96 µM | AID 2606, 2010; in the data active = inhibition above about 38%;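 note: extracellular domain of Rv3671c used as enzyme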
FadD28 FP inh: inhibitors of FadD28 bisubstrate probe binding, primary screen, biochemical, fluorescence polarization, single point. Mycobacterium tuberculosis FadD28 fatty-acid-AMP ligase. inhibition, % at 12.5 µM. actives 0.22% (n = 360,000); in the data active = inhibition above about 8.5%, passing the limit was not always enough; inconclusive = no clear call, values can overlap the other calls
GDH-TPI counter: GDH-TPI coupling enzyme inhibitors, primary screen, artefact control for M. tuberculosis FBA inhibitor project, biochemical, absorbance, full deck; GDH-TPI coupled enzyme counterscreen, NADH absorbance; inhibition, % at 4.8 µM; actives 1.2% (n = 360,000); AID 588335, 2011; in the data active = inhibition above about 30%
Mtb FBA inh: Mtb FBA enzyme inhibitors, primary screen, biochemical, fluorescence, strain H37Rv | AID 588726, 2011 | Fructose-bisphosphate aldolase (Mycobacterium tuberculosis (strain ATCC 25618 / H37Rv)), … | purified M. tuberculosis FBA, fluorescence read-out | actives 2.3% (n = 360,000) | inhibition, % at 1 µM; in the data active = inhibition above about 27%
Target sequence (P9WQA3 whole entry, looked up): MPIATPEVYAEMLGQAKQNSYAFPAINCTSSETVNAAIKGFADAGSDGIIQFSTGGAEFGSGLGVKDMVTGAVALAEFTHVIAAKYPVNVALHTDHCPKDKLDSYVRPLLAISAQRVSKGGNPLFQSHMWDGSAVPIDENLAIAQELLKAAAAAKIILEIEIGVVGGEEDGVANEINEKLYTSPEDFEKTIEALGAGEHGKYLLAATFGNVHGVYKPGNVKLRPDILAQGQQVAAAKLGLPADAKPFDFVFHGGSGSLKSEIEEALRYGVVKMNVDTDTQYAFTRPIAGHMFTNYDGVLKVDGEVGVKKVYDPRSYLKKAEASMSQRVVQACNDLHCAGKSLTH
Mtb hypoxia rep: PubChem AID 1159583. fluorescence inhibition, % (no concentration beside the values). M. tuberculosis hypoxia-regulated fluorescent reporter, fluorescence. actives 0.1% (n = 300,000); in the data active = fluorescence inhibition mostly above about 23%, no sharp cut-off; inactive = mostly below about 17%
Large screens that a line does not name were inactive.

Nc1ccc(-c2nc3ccc(N)cc3s2)cc1	GDH-TPI counter 47, Mtb FBA inh active
CCCC(=O)Nc1cccc(-c2nc3cc(C)c(C)cc3o2)c1	none (no result: Mtb hypoxia rep)
C#CCOCCOCCOCCNc1nc(N2CCN(C(=O)C(CCCCN)n3cc(C(N)CC(C)C)nn3)CC2)nc(N2CCN(C(=O)C(Cc3ccc(O)cc3)n3cc(C(N)CC(C)C)nn3)CC2)n1 (configuration not stated)	none (no result: UGM FP inh, Rv3671c inh, FadD28 FP inh, GDH-TPI counter, Mtb FBA inh)
CN1CCC(=O)N(C(COc2ccccc2)Cc2ccccc2)CC1 (configuration not stated)	none (no result: UGM FP inh, Rv3671c inh, FadD28 FP inh, GDH-TPI counter, Mtb FBA inh)
C=C(C)[C@@H]1CC=C(CN2CCN(Cc3ccccc3)CC2)CC1	Mtb hypoxia rep 35
N#C/C(=C\c1ccc(OCc2ccc(F)cc2)cc1)C(=O)Nc1cccc(C(=O)O)c1	GDH-TPI counter 73 (no result: Mtb hypoxia rep)
O=C(CCN1C(=O)S/C(=C/c2ccc(F)cc2)C1=O)Nc1ccc(O)c(C(=O)O)c1	GDH-TPI counter 32
COc1ccccc1/C=C/C=N/NC(=O)c1cc(-c2ccc(C)o2)[nH]n1	GDH-TPI counter 44.4 (no result: Mtb hypoxia rep)
CC(=NNC(=O)CNC(=O)c1ccccc1)c1ccc(C)cc1	none (no result: UGM FP inh, Rv3671c inh, FadD28 FP inh, GDH-TPI counter, Mtb FBA inh)
CSc1nc2c([nH]1)c(=S)n(C)c(=O)n2C	GDH-TPI counter 34 (no result: UGM FP inh, Rv3671c inh)
Cc1nc(NC(=O)c2ccc(Br)s2)sc1C(=O)N(C)C	GDH-TPI counter 35
COc1cc(C(C#N)N2CCCCC2)ccc1O (configuration not stated)	GDH-TPI counter 34 (no result: Mtb hypoxia rep)
c1coc(-c2nnc3n2C2(CCCC2)Cc2ccccc2-3)c1	none
Cc1ccc(Cn2ccc(=O)c(OCc3c(Cl)cccc3Cl)c2C)cc1	Mtb hypoxia rep 68
CC(=NNC(=O)c1cccc(S(=O)(=O)N2CCCC2)c1)c1cccs1	none (no result: UGM FP inh, Rv3671c inh, FadD28 FP inh, GDH-TPI counter, Mtb FBA inh)
CCOCCC(=O)Nc1ccc2c(c1)c(=O)n(C)n2C/C=C/c1ccccc1	Mtb FBA inh 113 (no result: UGM FP inh, Rv3671c inh, Mtb hypoxia rep)
O=C(NC1CC1)c1ccc2c(c1)N(Cc1ccccc1)CCS2	Mtb FBA inh 161.0
CCCC(=C1c2ccccc2C(=O)N1c1ccccc1)c1cnc(OC)nc1	none (no result: UGM FP inh, Rv3671c inh, FadD28 FP inh, GDH-TPI counter, Mtb FBA inh)
COc1cc(/C=C(\C#N)C(=O)Nc2cccc(C(=O)O)c2)ccc1OCc1ccc(F)cc1	GDH-TPI counter 36
O=C(NNC(=O)c1cc(F)c(F)cc1Cl)c1ccc(NS(=O)(=O)c2cccs2)cc1	none
CC(=NN1CCN(C)CC1)c1ccc(OC(F)F)cc1	none (no result: UGM FP inh, Rv3671c inh, FadD28 FP inh, GDH-TPI counter, Mtb FBA inh)
O=C(NCC1CCCO1)c1ccc2c(c1)N(Cc1ccc(F)cc1)CCS2 (configuration not stated)	Mtb FBA inh 119.1
COc1ccc(/C=C(/NC(=O)c2ccccc2)c2nc3ccccc3[nH]2)cc1OC	GDH-TPI counter 42 (no result: Mtb hypoxia rep)
CCN(CC)c1ccc(/C=N/NC(=O)c2ccco2)cc1	GDH-TPI counter 43 (no result: Mtb hypoxia rep)
CSc1nc(NCC(C)O)c2c3c(sc2n1)CN(C)CC3 (configuration not stated)	Mtb FBA inh 113 (no result: Mtb hypoxia rep)
CCCc1nc2sc(C(=O)OCC)c(N)c2c2c1COC(C)(C)C2	none (no result: Mtb hypoxia rep)
COc1ccccc1/C=C/C=N/NC(=O)CN1CCN(S(=O)(=O)c2ccc(C)cc2)CC1	GDH-TPI counter 32.8 (no result: Mtb hypoxia rep)
COc1cccc(-c2c(C(=O)NN=C(C)c3ccco3)nnn2-c2nonc2N)c1	none (no result: UGM FP inh, Rv3671c inh, FadD28 FP inh, GDH-TPI counter, Mtb FBA inh)
Cc1ccc(-c2[nH]c(-c3ccc(C(=O)O)cc3)nc2-c2ccccc2)cc1	FadD28 FP inh inconclusive, Mtb FBA inh active (no result: Mtb hypoxia rep)
CCN1CCN(CCCNC(=O)c2ccc3c(c2)N(Cc2ccccc2)CCS3)CC1	Mtb FBA inh 170.5
O=[N+]([O-])c1cccc(-c2ccc(/C=N/NC(=S)Nc3ccccc3)o2)c1	GDH-TPI counter 34 (no result: Mtb hypoxia rep)
CCOC(=O)N1CCC(NC(=O)c2ccc3c(c2)N(C)CCS3)CC1	Mtb FBA inh 113.6
C#CCOCCOCCOCCNc1nc(N2CCN(C(=O)Cn3cc(CCO)nn3)CC2)nc(N2CCN(C(=O)C(Cc3ccc(O)cc3)n3cc(CCO)nn3)CC2)n1 (configuration not stated)	none (no result: UGM FP inh, Rv3671c inh, FadD28 FP inh, GDH-TPI counter, Mtb FBA inh)
COC(=O)/C(C#N)=C/c1c(N2CCN(c3ccc(OC)cc3)CC2)nc2c(C)cccn2c1=O	none
Oc1ccc2c3c1OC1c4oc5ccccc5c4C[C@@]4(O)C(C2)N(CC2CC2)CC[C@]314 (some centres not stated)	none (no result: UGM FP inh, Rv3671c inh, FadD28 FP inh, GDH-TPI counter, Mtb FBA inh)
COc1cc(C(C#N)N2CCOCC2)ccc1O (configuration not stated)	GDH-TPI counter 37
CCOC(=O)N1CCC(NC(=O)c2ccc3c(c2)N(Cc2ccc(C)cc2)CCS3)CC1	none
C=CCC(CC(=O)N(CCO)Cc1ccccc1)C(=O)NC(COC(=O)C(CC=C)CC(=O)OC(C)(C)C)c1ccccc1 (configuration not stated)	none (no result: UGM FP inh, Rv3671c inh, FadD28 FP inh, GDH-TPI counter, Mtb FBA inh)
COc1ccc2ccccc2c1/C=N\NC(=O)c1cccnc1	GDH-TPI counter 35 (no result: Mtb hypoxia rep)
COc1ccc2c(c1)CC(C(=O)Nc1ccc(Cl)cc1)C(=NO)O2 (configuration not stated)	none (no result: UGM FP inh, Rv3671c inh, FadD28 FP inh, GDH-TPI counter, Mtb FBA inh)
COc1ccc(C2=NN(C(=O)c3cccs3)C(c3ccccc3OC)C2)cc1OC (configuration not stated)	GDH-TPI counter 34
CC(=NOCc1ccccc1)c1c(O)cc(C(C)C)n(-c2ccccc2)c1=O	none (no result: UGM FP inh, Rv3671c inh, FadD28 FP inh, GDH-TPI counter, Mtb FBA inh)
COc1ccc(C2=NN(C(=O)c3ccco3)C(c3cccs3)C2)cc1OC (configuration not stated)	GDH-TPI counter 38 (no result: UGM FP inh, Rv3671c inh, Mtb hypoxia rep)
Cc1ccsc1/C=N/NC(=O)c1ccco1	GDH-TPI counter 33.3 (no result: Mtb hypoxia rep)
CNc1nc(-c2ccccc2)cc(C)c1S(C)(=O)=O	Mtb FBA inh active (no result: Mtb hypoxia rep)
CCNc1nc(C)c2cc(Br)c(=O)n(CC)c2n1	GDH-TPI counter 39.9, Mtb FBA inh 155.8
NC(=O)c1cc(Cc2ccccc2)sc1NC(=O)c1ccco1	GDH-TPI counter 39
COc1cc(C=NNC(=O)NC2CCCCC2)cc(OC)c1O	none (no result: UGM FP inh, Rv3671c inh, FadD28 FP inh, GDH-TPI counter, Mtb FBA inh)
CCOc1ccc2ccccc2c1C=NNC(=O)c1ccc([N+](=O)[O-])cc1	none (no result: UGM FP inh, Rv3671c inh, FadD28 FP inh, GDH-TPI counter, Mtb FBA inh)
CN(C)c1ccc(-c2nc3ccccc3c(=O)[nH]2)cc1	GDH-TPI counter 73.7
O=C(N/N=C/C=N/NC(=O)c1ccco1)c1ccco1	GDH-TPI counter 53.9 (no result: Mtb hypoxia rep)
CN(C)c1ccc(C=NNC(=O)c2ccco2)cc1	none (no result: UGM FP inh, Rv3671c inh, FadD28 FP inh, GDH-TPI counter, Mtb FBA inh)
COc1cc(/C=N/N(C)C)cc(Br)c1O	GDH-TPI counter 32 (no result: Mtb hypoxia rep)
